15 molecules from PubChem BioAssay (NCI) can be followed below.

About 83,000 compounds went through this panel and 20% of them were active in at least one assay; those are over-represented in the sample as a whole.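 Assay: single dose, 48 h. Readout: percent growth (0 = no net growth; negative = cell death). Active: <10.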 Values without a mark were called inactive. The source made the active and inactive calls.

What all share (assay): NCI-60 one-dose screen, 48 h (100 = growth as untreated, 0 = no growth, -100 = all killed)
Holding throughout (settings): 10 µM unless noted

Assay [1] concerns NCI-H23 lung.
The subject of assay [2] is NCI-H226 lung.
In assay [3] the test system is NCI-H322M lung.
The test system of assay [4] is HOP-62 NSCLC.
In assay [5] the test system is NCI-H460 lung.
Assay [6] has as its system NCI-H522 lung.
For assay [7], the system named is A549/ATCC NSCLC.
Assay [8] deals with 786-0 renal.
Assay [9] has as its system COLO 205 colon.

In the case of `COc1cc(NC(=O)CSc2nc3ccc(Cl)cc3c(=O)n2-c2ccccc2)cc(OC)c1OC`, the growth in [1] is 102%; in assay [2] it was 91.2%; in assay [3], 99.8%; in assay [4] it was 85.5%; in assay [5], 98.2%; in assay [6], 84.8%. In addition, the growth in [7] was 89%; in assay [8], 92.1%; in assay [9], 116%.
In the case of `CN1CCC2(CC1)N=C(SCC(=O)Nc1cnc3ccccc3c1)C(c1ccc(Br)cc1)=N2`, the growth in assay [1] was 63.5%; in assay [2], 57.6%; in assay [3], 50.8%; in [4] it was 38.9%; in assay [5] it was 3.34% (active); in [6] it was -17.5% (active). Further, the growth in assay [7] is 24.2%; in assay [8], -81.7% (active); in assay [9] it was -76.2% (active).
Take `c1ccc2oc(-c3cnc4nonc4n3)cc2c1`: the growth in assay [1] was 94.8%; in [2] it was 92.1%; in assay [3], 87.7%; in [4] it was 84.7%; in assay [5], 95.8%; in assay [6], 78.3%. Further, the growth in assay [7] was 96.4%; in [8] it was 103%; in assay [9], 103%.
For `Cc1cc(C#Cc2ccc(C(C)(C)C)cc2)ccc1-n1c(/C=C/c2c(Cl)cccc2Cl)nc2ccccc2c1=O`, the growth was 97.9% in [1]; 108% in [2]; 92.8% in assay [3]; 104% in assay [4]; 96.3% in assay [5]; 105% in assay [6]. For the same molecule, the growth is 95.8% in assay [7], 109% in assay [8] and 103% in assay [9].
With `CCOC(=O)Cn1c(-c2nonc2NC(=O)c2ccccc2F)nc2ccccc21`, the growth is 76.2% in [1]; 62.3% in [2]; 67.3% in assay [3]; 73.2% in assay [4]; 10.2% in assay [5]; 47.6% in assay [6]. Also, the growth in [7] was 24%; in [8], 46.4%; in assay [9], 60.1%.
With `C=C(COC(C)=O)[C@H]1CC/C(C)=C/CC/C(C)=C/CC[C@@]2(C)O[C@H]2C1`, the growth was 106% in [1]; 108% in [2]; 102% in assay [3]; 107% in assay [4]; 106% in [5]; 95.3% in assay [6]. Also, the growth in assay [7] is 105%; in assay [8], 96%; in assay [9], 148%.
As for `Clc1cccc(CNc2c3ccccc3nc3ccccc23)c1`, the growth was 32% in assay [1]; 48% in assay [2]; 31.3% in assay [3]; 45.5% in assay [4]; 14.2% in assay [5]; 41.7% in assay [6]. The growth in [7] was 27.9%; in assay [8], 25.2%; in [9], 0.537% (active).
Turning to `COC(=O)CSc1ccc(Cl)cc1`, the growth in assay [1] is 102%; in assay [2], 123%; in assay [3] it was 102%; in [4], 107%; in assay [5], 109%; in assay [6], 92.2%. Besides, the growth in assay [7] is 98%; in assay [8], 95.3%; in assay [9], 108%.
With `Clc1nnc2c3ccccc3ccn12`, the growth in [1] was 113%; in [2] it was 77.8%; in [3], 119%; in [4], 98.5%; in assay [5], 105%; in [6], 103%. Further, the growth in assay [7] was 102%; in [8] it was 99.3%; in assay [9] it was 103%.
For `CC(NC(=O)c1ccccc1)C(=O)Nc1ccccc1` (stereo not given), the growth in assay [1] was 105%; in assay [2], 104%; in assay [3] it was 127%; in assay [4] it was 103%; in assay [5], 118%; in [6] it was 99.6%. In addition, the growth is 96.3% in assay [7], 105% in [8] and 106% in assay [9].
Regarding `Cc1[nH]c2ccccc2c1C1=CC(=O)C=CC1=O`, the growth in [1] was 92.8%; in assay [2] it was 94.2%; in assay [3] it was 120%; in assay [4], 94.7%; in assay [5], 111%; in [6], -24.4% (active). Also, the growth in assay [7] is 93.2%; in [8] it was 84.3%; in [9] it was 55.7%.
Consider `C=CCCCCOc1cccc(/C=C2\N=C3SCCCN3C2=O)c1`, for which the growth in assay [1] was 102%; in assay [2] it was 94.3%; in assay [3], 84.6%; in [4], 94.5%; in [5], 103%; in [6], 83.3%. In addition, the growth in assay [7] was 93.2%; in [8], 95%; in assay [9], 101%.
Regarding `COc1cc2ncnc(Nc3ccc(S(=O)(=O)Nc4cc(C)on4)cc3)c2cc1OCCCN1CCN(c2ccc([N+](=O)[O-])cc2)CC1`, the growth in assay [1] is 103%; in assay [2], 107%; in [3], 103%; in assay [4], 106%; in [5], 110%; in [6], 94.7%. The results for the growth in assay [7], in assay [8] and in assay [9] were 106%, 109% and 105%, respectively.
With `CCN(CC)c1ccc(/C=C2/NC(=O)NC2=O)cc1`, the growth was 44.6% in assay [1]; 81.5% in assay [2]; 79.1% in assay [3]; 53.4% in [4]; 20.6% in assay [5]; 14.5% in [6]. Also, the growth in assay [7] was 59.1%; in assay [8] it was 48%; in assay [9], 3.89% (active).
In the case of `CCOC(=O)C#Cc1c(C(=O)OCC)nnn1[C@@H]1O[C@H](COC(C)=O)[C@@H](OC(C)=O)[C@H]1OC(C)=O`, the growth in [1] is 93.4%; in [2], 92.2%; in assay [3], 101%; in assay [4], 109%; in assay [5] it was 108%; in assay [6], 50%. Moreover, the growth was 78.3% in [7], 102% in assay [8] and 45.6% in [9].
